Rows were chosen to be rich in hits. Some 3.5% of all compounds tested hit in one or more screens of this group.
FBW7 act: FBW7 E3 ligase activators, primary screen, biochemical, AlphaScreen, human. F-box/WD repeat-containing protein 7 (Homo sapiens), Q969H0. AlphaScreen FBW7–phospho-cyclin E peptide binding, activator screen. normalized activity (activation), % at 26.1 µM. 650,000 tested, 0.13% active; in the data active means normalized activity above about 1.9%;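 further: purified mutant Fbw7 with reduced substrate affinity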
TEAD-YAP inh: TEAD-YAP interaction inhibition, primary screen, TEAD-YAP interaction inhibitor project, luminescence, HEK-TIYL cells. TEAD-Gal4/YAP UAS-luciferase luminescence. inhibition, % at 9.12 µM. 640,000 tested, 1.4% active. AID 1259422, 2018; in the data active means inhibition above about 32%
MITF primary: MITF inhibitors, primary screen, biochemical, AlphaScreen, human; AlphaScreen MITF homodimerization, bead proximity signal; inhibition, % at 2.6 µM; 650,000 tested, 0.91% active; in the data active means inhibition above about 50%
GPR151 activ: activators of human GPR151, primary screen, cell-based, PathHunter beta-arrestin, luminescence. 650,000 tested, 1% active. PathHunter beta-arrestin GPR151 cells. G-protein coupled receptor 151 (Homo sapiens), Q8TDV0. activation, % at 11.2 µM; in the data active means activation above about 4.9%
GPR151 conf act: GPR151 activators, triplicate retest, confirmation, cell-based, PathHunter beta-arrestin, luminescence; shares compounds with GPR151 activ; GPR151 PathHunter beta-arrestin cells, 90 min; % of EA-reagent control over plate median; activation, % at 11.2 µM; 6,700 tested, under 10 active; AID 1508609, 2020;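 active means mean percent activation across replicates above the confirmation screen cutoff of 4.91%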
GPR119 counter: GPR119 activators in beta-arrestin cells, counter-screen for GPR151 activator project, cell-based, PathHunter beta-arrestin, luminescence, triplicate; shares compounds with GPR151 activ; activation, % at 11.2 µM; 6,700 tested, 0.3% active; 90 min; 0 = compound-well median, 100 = enzyme-acceptor control; AID 1508611, 2020;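 active means mean percent activation in the counterscreen above 29.09%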;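 further: counterscreen on off-target GPR119 to flag nonselective hits from the GPR151 activator screen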
Target sequence (Q8TDV5 whole entry, looked up): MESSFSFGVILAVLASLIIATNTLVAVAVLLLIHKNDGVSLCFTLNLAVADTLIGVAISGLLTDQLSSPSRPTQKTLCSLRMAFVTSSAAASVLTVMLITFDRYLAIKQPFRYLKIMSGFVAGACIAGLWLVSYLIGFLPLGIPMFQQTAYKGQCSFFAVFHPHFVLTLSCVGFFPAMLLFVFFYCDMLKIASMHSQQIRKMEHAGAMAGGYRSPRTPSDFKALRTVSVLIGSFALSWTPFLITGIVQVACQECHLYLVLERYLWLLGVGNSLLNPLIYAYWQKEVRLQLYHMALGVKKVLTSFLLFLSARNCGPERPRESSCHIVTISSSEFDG
Large screens that a line does not name were inactive (follow-up assays come after a bar, where shown); ! = repeats disagree.

COc1ccc(C(=O)Nc2ccc3c(c2)CN(C(=O)C(C)C)CC3)c(OC)c1OC	none
COc1ccc(C2CC(c3ccccc3)=NN2C(=O)CSc2cccc[n+]2[O-])cc1 (stereo unspecified)	GPR151 activ 5.0 | GPR151 conf act inactive | GPR119 counter inactive
COc1ccc(CN[C@H]2C[C@H]3C(=O)N[C@H](CC(C)C)C(=O)N3C2)cc1	GPR151 activ 5.1 | GPR151 conf act inactive | GPR119 counter inactive
CC(=O)Nc1ccc(S(=O)(=O)Nc2c(C)nn(C)c2C)cc1	none
Nc1ncnc2c1ncn2[C@@H]1O[C@H](CO)[C@@H](O)[C@H]1O	none
Clc1cccc(N2CCN(Cc3ccco3)CC2)c1	none
COc1ccc(OC)c(-n2c(=S)[nH]c3cc(C(=O)N4CCCC4)ccc3c2=O)c1	none
CC(C)(C)c1ccc(OCCCC(=O)Nc2sc3c(c2C(N)=O)CCCC3)cc1	GPR151 activ 6.5 | GPR151 conf act inactive | GPR119 counter inactive
O=C(NC(=S)NC(=O)c1ccccc1F)c1ccccc1F	none
CCOC(=O)C1C(c2ccc(Cl)cc2)n2nc(C(F)(F)F)nc2NC1(C)O (stereo unspecified)	none
O=C(Nc1ccc2nn(-c3ccccc3)nc2c1)c1ccc(-c2cccc([N+](=O)[O-])c2)o1	GPR151 activ 5.1 | GPR151 conf act inactive | GPR119 counter inactive
CN(C)c1cccc(Nc2cc(Nc3ccc(N4CCOCC4)cc3)ncn2)c1	GPR151 activ 5.2 | GPR151 conf act inactive | GPR119 counter inactive
OCCn1c(-c2ccc(Cl)cc2)c(Oc2ccc(Cl)cc2)sc1=Nc1ccccc1	none
CC(=O)OC1c2ccccc2NC(c2ccccc2)C1(C)C (stereo unspecified)	none
COc1ccc(C(=O)N/N=C/c2cccc(OC)c2O)cc1	none
COc1ccc(CNC(=O)c2sc3nc(-c4cccs4)ccc3c2N)cc1	none
CC(C)c1ccccc1OCC(=O)Nc1nccs1	none
COc1ccc(/C=C(\NC(=O)c2ccccc2)C(=O)NN)c(OC)c1	none
COc1cc(N=Cc2c(O)n(-c3ccccc3F)c(=O)[nH]c2=O)cc(OC)c1	none
COc1cc(C(=O)Nc2ccc(O)c(-c3nc4ccccc4o3)c2)cc(OC)c1OC	none
CCOC(=O)C(C)Oc1cc(Br)c(C=O)cc1OC (stereo unspecified)	none
C=C(C)c1cccc(C(C)(C)NC(=O)Nc2ccccc2F)c1	GPR151 activ 9.5 | GPR151 conf act inactive | GPR119 counter inactive
CCc1ccc(OC(=O)c2ccc(C(=O)Oc3ccc(CC)cc3)nc2)cc1	GPR151 activ 5.4 | GPR151 conf act inactive | GPR119 counter inactive
Cc1ccccc1Cc1c(C)nc2nc(SCC(=O)NC(C)(C)C)nn2c1C	GPR151 activ 16 | GPR151 conf act inactive | GPR119 counter inactive
CCOC(=O)c1c(C)nc2ccc(OC(F)(F)F)cc2c1-c1ccccc1	none
O=C(O)CCCCCNC(=O)c1cc(=O)[nH]c(=O)[nH]1	none
COCCCNC(=O)CN1C(=O)C(C(C)C)Oc2ccc(C)cc21 (stereo unspecified)	GPR151 activ 6.1 | GPR151 conf act inactive | GPR119 counter inactive
CCc1nc2sc(C(c3cccc(OC)c3)N3CCC(C(N)=O)CC3)c(O)n2n1 (stereo unspecified)	GPR151 activ 5.8 | GPR151 conf act inactive | GPR119 counter inactive
CCn1ncc(CNC(=O)c2cc3nc(-c4ccco4)cc(C(F)(F)F)n3n2)c1C	GPR151 activ 5.0 | GPR151 conf act inactive | GPR119 counter inactive
CN(c1ccccc1)S(=O)(=O)c1ccc(C(=O)OC2CCOC2=O)cc1 (stereo unspecified)	GPR151 activ 11 | GPR151 conf act inactive | GPR119 counter inactive
CC(C)CCn1c(-c2ccccc2)nc2ccccc21	GPR151 activ 8.6 | GPR151 conf act inactive | GPR119 counter inactive
O=C(c1cc2n(n1)C(C(F)(F)F)CC(c1ccc(Cl)cc1)N2)N1CCN(c2cccc(Cl)c2)CC1 (stereo unspecified)	none
CCCN1CCN(C(=O)C(CC)n2nc(C)n3c(cc4occc43)c2=O)CC1 (stereo unspecified)	none
COc1ccccc1CNC(=O)CC1C(=O)NCCN1CCC(C)C (stereo unspecified)	GPR151 activ 5.8 | GPR151 conf act inactive | GPR119 counter inactive
CC1CN(C(=O)c2cc(C(C)C)n(-c3nc4ccccc4s3)n2)CC(C)O1 (stereo unspecified)	GPR151 activ 5.7 | GPR151 conf act inactive | GPR119 counter inactive
Cc1nnc2ccc(SCC(=O)N3CCN(Cc4ccc5c(c4)OCO5)CC3)nn12	GPR151 activ 5.7 | GPR151 conf act inactive | GPR119 counter inactive
CCOc1ccccc1OCCN1CC(C)OC(C)C1 (stereo unspecified)	none
O=C(Cn1cc(/C=C2\SC(=S)NC2=O)c2ccccc21)NCc1cccs1	GPR151 activ 6.8 | GPR151 conf act inactive | GPR119 counter inactive
O=C(CCN1CCN(C2c3ccccc3-c3ccccc32)CC1)Nc1ccccc1F	GPR151 activ 5.1 | GPR151 conf act inactive | GPR119 counter inactive
O=C(CCc1nnc(Cc2ccc3c(c2)OCO3)o1)NCCCC1CCCC1	GPR151 activ 6.9 | GPR151 conf act inactive | GPR119 counter inactive
COc1ccc(S(=O)(=O)N2N=C(C)Oc3ccccc3C2=O)cc1	TEAD-YAP inh 44, GPR151 activ 5.2 | GPR151 conf act inactive | GPR119 counter inactive
COC(=O)CCC(=O)Nc1sc(C)c(C)c1C(N)=O	none
Cc1nn(Cc2ccc(F)cc2)c(C)c1N	GPR151 activ 15 | GPR151 conf act inactive | GPR119 counter inactive
COc1cc(NC(=O)C2CCN(c3ccc(Nc4ccccc4)nn3)CC2)cc(OC)c1OC	none
Cc1ccc(S(=O)(=O)/N=C(\Nc2cc(C)on2)c2ccccc2)cc1	none
FC(F)(F)c1ccc(Cn2cnc3c(Nc4ccc(N5CCOCC5)cc4)nc(-c4ccccc4)nc32)cc1	GPR151 activ 5.2 | GPR151 conf act inactive | GPR119 counter inactive
COc1ccccc1N1C(C)=CC(C)(C)N=C1SCc1ccccc1Cl	none
COc1cccc(CN(C(=O)/C=C/c2ccc(Cl)cc2)C2CCS(=O)(=O)C2)c1 (stereo unspecified)	GPR151 activ 6.9 | GPR151 conf act inactive | GPR119 counter inactive
Cc1cc(C)n2c(Br)c(CN3CC(C)CC(C)C3)nc2n1 (stereo unspecified)	none
COC(=O)NNC(=S)NCc1ccc(C)cc1	GPR151 activ 5.6 | GPR151 conf act inactive | GPR119 counter inactive
Cc1ccc(OCCN(C)Cc2ccc(OCC(O)CN(C)C)cc2)cc1 (stereo unspecified)	GPR151 activ 9.9 | GPR151 conf act inactive | GPR119 counter inactive
Cc1cc(N)nc(-c2ccc(C(=O)N3CCN(C)CC3)cc2)n1	GPR151 activ 8.5 | GPR151 conf act inactive | GPR119 counter inactive
CC1CCCN(C(=O)c2cc3c(=O)[nH]c4ccccc4c3n2C)C1 (stereo unspecified)	none

Screens (PubChem)
